Compound activity: PubChem, NMMLSC
In the library only some 2.4% were active in any assay of this set; here they are far more common.
FPR binder: human FPR ligand, with FPRL1 counter-screen; P21462; FPR-expressing cells, fluorescent ligand binding, flow cytometry; inhibition, % (concentration not given with the values); hit rate 0.74% among 24,000; AID 440;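 further: 0% = buffer wells and 100% = receptor blocker peptide wells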
Target sequence (P21462 whole entry, looked up): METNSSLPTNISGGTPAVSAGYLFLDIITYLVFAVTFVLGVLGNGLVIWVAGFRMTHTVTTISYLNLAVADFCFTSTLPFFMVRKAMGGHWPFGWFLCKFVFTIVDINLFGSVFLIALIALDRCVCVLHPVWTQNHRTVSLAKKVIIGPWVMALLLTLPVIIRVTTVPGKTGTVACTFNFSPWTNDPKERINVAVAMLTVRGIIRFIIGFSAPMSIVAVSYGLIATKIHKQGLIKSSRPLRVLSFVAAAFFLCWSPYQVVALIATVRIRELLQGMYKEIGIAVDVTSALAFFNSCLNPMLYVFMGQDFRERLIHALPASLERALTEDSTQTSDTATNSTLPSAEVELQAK
FPRL1 binder: human FPRL1 ligand, with FPR counter-screen. P25090. FPRL1-expressing cells, fluorescent ligand binding inhibition, flow cytometry. inhibition, % (test concentration not listed). hit rate 0.3% among 24,000. AID 441;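 further: 0% = buffer alone and 100% = receptor blocker peptide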
VLA-4 antagonist: inhibitors of LDV-FITC ligand binding to Mn2+-activated human VLA-4 integrin. Jurkat cells, LDV-FITC binding with Mn2+, flow cytometry; 100% = Mn2+-driven binding gain fully reversed. hit rate 0.2% among 24,000. inhibition, % at 10 µM (by protocol);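 active means inhibition above 50%; inconclusive means compound itself fluorescent, judged against control cell fluorescence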;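 further: 0% = Mn2+ stimulated cells lacking compound and 100% = ligand binding without Mn2+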
Autofluor Jurkat: compound fluoresces in Jurkat cells, VLA-4 screen interference. compound autofluorescence, flow cytometry; stronger effect = higher value; 1 = vehicle-only cell background. fluorescence ratio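 (tested at 10 µM compound in the well)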. hit rate 0.61% among 24,000. AID 576;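 active means fluorescence ratio above 2.44, which is 1 plus 3 SD of all ratios; inconclusive means signal too bright to measure linearly, ratio around 10 or more; inactive means fluorescence ratio below 2.44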;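 further: green fluorescence of cells measured with 488 nm excitation and 530 nm emission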
LNCaP diff act: promotes differentiation of LNCaP prostate cells | flow cytometry side scatter, 4 d | side scatter shift, % at 10 µM | hit rate 0.56% among 24,000;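 active means side scatter shift above 30%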;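 further: androgen-responsive LNCaP prostate cancer cells in charcoal-stripped serum medium; percent of cells past a gate set so DMSO wells show 10% shift; higher shift means more granular cells and more differentiation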
VLA-4 allo ag: allosterically activates the human VLA-4 integrin; Jurkat cells, LDV-FITC binding, flow cytometry; activation, % at 10 µM (by protocol); 24,000 tested, under 10 active; AID 528;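 active means fluorescent ligand binding to cells raised by more than 40% of the manganese-induced maximum; inconclusive means compound's own fluorescence above 85% of the ligand control signal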;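 further: 0% = ligand binding without compound and 100% = manganese-stimulated maximal binding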
An asterisk follows results filed as active; ? = inconclusive; nt = no result given. Unless noted, no stated cut-off is given here; in the data, active means inhibition above about 30%; inconclusive means no clear call, values can overlap the other calls; inactive means below that.

SMILES | FPR binder | FPRL1 binder | VLA-4 antagonist | Autofluor Jurkat | LNCaP diff act | VLA-4 allo ag
CCCN(CCC)CCNC(=O)C1CCN(Cc2nc(-c3ccc(Cl)cc3)oc2C)CC1 | 4 | -2 | 20 | 1 | 87* | 2
Cc1ccccc1-c1nc(CN2CCC(C(=O)NCCC3=CCCCC3)CC2)c(C)o1 | 2 | 5 | 38 | 1 | 34* | -7
Cc1cccc(NC(=O)c2cnc3sccn3c2=O)n1 | 0 | 6 | -1 | 1 | 6 | -6
COC(=O)C1Cc2c([nH]c3ccccc23)CN1 (stereo not drawn) | -8 | -7 | ? | 4.1* | 9 | ?
O=C(NCc1cccs1)C1CCC(=O)N1C1CCCCC1 (stereo not drawn) | -1 | -2 | -9 | 1.1 | 8 | 0
CCCS(=O)(=O)N1CCCC(C(=O)NCCc2ccc(OC)c(OC)c2)C1 (stereo not drawn) | -1 | 5 | 1 | 1 | 12 | 3
N#CC1=C(N)OC2=C(CCC/C2=C/c2ccoc2)C1c1ccoc1 (stereo not drawn) | 2 | 4 | 6 | 2.5* | 8 | 1
COc1ccc(-c2noc(CCC(=O)N3CCN(c4cc(C)ccc4C)CC3)n2)cc1 | -5 | -3 | 48 | 0.97 | 6 | -4
Cc1nc2c(C#N)c[nH]n2c(=O)c1Cc1ccccc1 | 40* | -7 | nt | nt | nt | nt
COC(=O)c1sc(NC(=O)C2CCCCC2C(=O)O)c(C(=O)OC)c1C (stereo not drawn) | -1 | 0 | nt | nt | nt | nt
CCN1CCN(CCNC(=O)C2CCCN(Cc3nc(-c4cccc(Cl)c4)oc3C)C2)CC1 (stereo not drawn) | -1 | -1 | ? | 0.83 | 44* | ?
COc1ccc(C2C3=C(CCCC3=O)Nc3nc4ccccc4n32)c(OC)c1OC (stereo not drawn) | -8 | -1 | -3 | 1.1 | 9 | -1
CN1CC=C2C(C#N)=C(N)C(C#N)(C#N)C(Cc3ccccc3)C2C1 (stereo not drawn) | -6 | 2 | ? | 2.6* | 15 | ?
Nc1ccc2[nH]ncc2c1 | 0 | -3 | -16 | 1.2 | 2 | 4
COc1ccc(NC(=O)C2C(=O)N(CCO)C3(C)CC2c2ccccc2O3)cc1 (stereo not drawn) | 18 | 16 | 15 | 0.99 | 7 | -8
CCC(=O)Nc1cccc(-c2nc3ccccc3c(=O)o2)c1 | 2 | 4 | -30 | 1.2 | 7 | 15
CCOC(=O)Cn1c(=NC(=O)CSC(C)=O)sc2cc(OC)ccc21 | 25 | 15 | 13 | 0.99 | 10 | 2
N#CC1=C(N)SC(N)=C(C#N)C1c1ccc(C(F)(F)F)cc1 | -2 | 10 | -54 | 1.2 | 2 | 12
CCOC(=O)N1CCC(Nc2nc3ccccc3n3nnnc23)CC1 | -12 | -4 | ? | 8* | 9 | ?
COC(=O)c1ccccc1NC(=O)c1cnc2sccn2c1=O | 0 | -2 | ? | 1 | 9 | ?
Cc1noc(C)c1S(=O)(=O)Nc1ccc(C(=O)NCCc2ccccc2)cc1 | -6 | 1 | 55* | 1.1 | 16 | -5
CC(CCc1ccccc1)NC(=O)C1CCN(S(=O)(=O)N2CCCCC2)CC1 (stereo not drawn) | 5 | 3 | 13 | 1.1 | 7 | -6
O=C(NC1CCCC1)C1CC1c1ccccc1 (stereo not drawn) | 26 | 46* | -4 | 1.1 | 5 | -4
COc1cc(C2C(C(=O)c3ccco3)=C(O)C(=O)N2CCc2ccccc2)ccc1O (stereo not drawn) | 63* | -2 | nt | nt | nt | nt
COCCCNC(=O)CS(=O)(=O)Cc1nc(-c2cccc(OC)c2)oc1C | 10 | 0 | 11 | 0.94 | 5 | 7
SMILES | FPR binder | FPRL1 binder | VLA-4 antagonist | Autofluor Jurkat | LNCaP diff act | VLA-4 allo ag
Cc1ccc(-c2noc(CCC(=O)NCCCN3CCN(c4ccc(F)cc4)CC3)n2)cc1 | -3 | 1 | ? | 1.1 | 38* | ?
CCOC(=O)N1CCC(NC(=O)Cn2ncn3c(cc4sc(CC)cc43)c2=O)CC1 | -4 | -4 | -21 | 1.1 | 2 | -1
COc1ccc(-c2cc(-c3ccc(F)cc3)nc(N3CCN(C)CC3)n2)cc1 | 0 | -2 | 0 | 0.96 | 48* | 3
Cn1nc(-c2ccc(Cl)cc2)c2cc(C(=O)NCCCN3CCCC3)sc21 | 1 | -1 | 5 | 1 | 62* | -3
COC(=O)c1cc(-c2ccccc2)sc1NC(=O)c1cc(C)on1 | -5 | 4 | -11 | 1 | 35* | 7
CC1CC(C)CN(Cc2nc3c(c(=O)n(C)c(=O)n3C)n2Cc2ccccc2Cl)C1 (stereo not drawn) | -5 | -1 | 0 | 1 | 5 | -4
Nc1nc(Cn2nnc(-c3ccccc3F)n2)nc(N2CCOCC2)n1 | 0 | 6 | -5 | 1 | 3 | 2
CC(C)(C)OC(=O)N1CC=C2C(C#N)=C(N)C(C#N)(C#N)C(c3cccs3)C2C1 (stereo not drawn) | 18 | 3 | ? | 2 | 6 | ?
CC1(C)C(=O)OC(c2cccs2)C(C)(C)C1=O (stereo not drawn) | 4 | -1 | -9 | 1.1 | 13 | -6
O=S(NCc1ccco1)C12CC3CC(CC(C3)C1)C2 (stereo not drawn) | 2 | 6 | 8 | 1.1 | 18 | 0
CCOC(=O)Cc1cc(=O)n2[nH]c(C)c(-c3ccc(Cl)cc3)c2n1 | 54* | 1 | nt | nt | nt | nt
COC(=O)c1ccc(C2/C(=C(/O)c3ccc(OC)cc3)C(=O)C(=O)N2Cc2ccco2)cc1 (stereo not drawn) | 38* | 5 | nt | nt | nt | nt
CCn1c(=O)c(=O)[nH]c2cc(C(=O)N3CCN(c4ccccc4F)CC3)ccc21 | 1 | 2 | -10 | 1.1 | 8 | 0
Cc1ccc(N2CCN(c3cc(C)nc4nc(C)nn34)CC2)c(C)c1 | 0 | -3 | ? | 1.2 | 3 | ?
CN(C)c1nc(N(C)C)nc(N(C)C)n1 | 52* | 0 | -14 | 1 | 8 | 8
OCc1nc2ccccc2n1CC(O)Cn1ccc2ccccc21 (stereo not drawn) | 37* | 51* | -2 | 1.1 | 16 | -3
CCOC(=O)Cc1cc(=O)n2[nH]c(C)c(-c3ccc(OC)cc3)c2n1 | 44* | 1 | -8 | 1.1 | 2 | -2
CCOC(=O)CSc1nnc(CNC(=O)c2cc(OC)c(OC)c(OC)c2)n1C | 2 | -2 | 15 | 0.99 | 7 | 1
O=C(CCNS(=O)(=O)c1cccs1)N1CCc2ccccc2C1 | 0 | -2 | -15 | 1.1 | 14 | -3
O=C(NC1CC2CCC1C2)C1COc2ccccc2O1 (stereo not drawn) | 9 | 10 | -25 | 0.99 | 8 | -2
